Data published in PubChem BioAssay AID1508600 (Functional Genomics Laboratory (NCATS/FGL), 2020).
Among all 53,000 sequences or so, about 3,700 (7%) were called active.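 How the source made its calls: active means gene knockdowns whose robust z-score for IL-1 alpha signal is at least 2 or at most -2, so actives lie on both sides; inactive means the rest.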 Shown is part of a subset that was picked to be rich in actives.

assay: Components of the Cytosolic LPS Sensing Pathway: Gene Identification via Genome-wide siRNA Screen; settings: RAW264.7 macrophages, IL-1a HTRF, actives lie on both sides, screened at 100 nM (by protocol), cells primed 5 h with Pam3CSK4 first;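 further: robust z of the log signal after scaling to non-targeting control siRNA wells of the plate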
In short: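 Using IL-1a HTRF as read-out, the screen measured release from RAW264.7 cells after 48h siRNA knockdown (100 nM), 5 h Pam3CSK4 priming and 24 h cytosolic LipidA. Values were expressed relative to negative-control wells as robust z-scores.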

| Sequence | z-score |
| --- | --- |
| GGUUAUCUUUGGGACUUAATT against Lrmp | -1.66 (inactive) |
| GGUUGGAAAUGACUAAUAATT against Slco6c1 | -1.01 (inactive) |
| GCUGGUGAGUCACUGAUGATT against Med22 | 1.32 (inactive) |
| GGAAGAAGAGGAGGAGAUGTT against Zbtb7b | 3.17 (active) |
| GGUCCUUAGGUGACCUCCUTT against Lrrc20 | -0.249 (inactive) |
| GCUACGAGCAGUUUUUAUUTT against Ptgs1 | 0.885 (inactive) |
| GGCCAAAGAAGAAAGUGACTT against Opn3 | -2.72 (active) |
| GGAAAUGCGUCAAAAGACUTT against H2az1 | 0.04 (inactive) |
| CGGCAAUUUGAGUUGAAAATT against Ppp1r2-ps9 | -0.571 (inactive) |
| GGAGUUCUUGGUCUCUUUGTT against Fam214a | -0.124 (inactive) |
| GCCUGACUUUAAUGAAGAATT against Slf2 | -1.77 (inactive) |
| GGACAAUUGAAUACCUAGATT against Hadha | 0.151 (inactive) |
| CCAUGACACUCAUUCCCAGTT against Tbc1d7 | -2.64 (active) |
| GGACGAGAACAUCUUAAUCTT against Pim1 | 1.58 (inactive) |
| GGGUGCAGUGGAGUCUAUUTT against Smc1a | -1.31 (inactive) |
| GGAAUUUGAAUCACGUUUGTT against Hprt | 1.72 (inactive) |
| GGAACAGCCUAUGUGGUCUTT against Sf3b6 | -2.17 (active) |
| GAGUGUCCGAUAGACCGUUTT against Rbm4 | -0.429 (inactive) |
| GGAGAUUUACUGCUCGCUGTT against Pik3r6 | 0.0343 (inactive) |
| GGUUGAUGGGUAAUAAACUTT against Nfatc4 | -2.16 (active) |
| GGAACACUGGGAACGUAUCTT against Ifnk | 0.00139 (inactive) |
| CCAGUUACUAGUAAUACUCTT against Mcm3ap | -0.0482 (inactive) |

| Sequence | z-score |
| --- | --- |
| GGACAAUCUGAUUCAAGUATT against Ms4a2 | 0.104 (inactive) |
| GGAAUUUAAGGUGUUCACATT against Lcn3 | -0.197 (inactive) |
| CCGAGGAGAACACUUGUAGTT against Opn4 | -2.54 (active) |
| CGAAGCACAUAUCUUUGAUTT against Zfp41 | 0.444 (inactive) |
| GGCCUAUUUUUUCAUAGUUTT against Ptprs | 0.0729 (inactive) |
| GGGUUGGAACAAGGUAAUUTT against Usp16 | -0.546 (inactive) |
| GCCGUGUGGUAAUAGUGUCTT against Dhrs13 | 0.442 (inactive) |
| GGCAUGGACAUUGAUGACATT against Dnajb1 | -0.834 (inactive) |
| GGUCAUCUCAGACCUCCUCTT against Pde6a | -0.275 (inactive) |
| GCUUUGAGCAGCUAGGUUATT against Tpcn2 | 3.78 (active) |
| GGAGGAAAACAAACCACAGTT against Tpbpa | 0.0817 (inactive) |
| GGAAGCUAUAUAUCAAGAATT against Tcea1 | 0.69 (inactive) |
| GGGAUUCAGAGUCAAGAUUTT against Thpo | -0.275 (inactive) |
| GCUUUUAACAUCGAGUAAUTT against Top2b | -0.627 (inactive) |
| GGAUUGUCAGAAAUCCUGATT against Adat2 | -1.22 (inactive) |
| GGUCAUCCUUUUUCAGUACTT against Lhx6 | 2.28 (active) |
| CCUAGGUGUCGUACACAAATT against Galns | 2.45 (active) |
| GGAGAUCAACAGGAUUUUGTT against Gna15 | -1.35 (inactive) |
| CCGUCAGUGAAUUCUUGAATT against Birc5 | 0.342 (inactive) |
| GCCAGUCCUGAUAGCAUCATT against Rhox6 | -3.2 (active) |
| GCUAAGUUGGAAUUUCCACTT against Chtop | 2.05 (active) |
| CCAACAUCGAGCUAGCCACTT against Psma5 | -2.28 (active) |

| Sequence | z-score |
| --- | --- |
| GGCCUUGGCAAUUAUUUGUTT against Syap1 | -0.0759 (inactive) |
| GGUAGCAUUAUUUGUCCUATT against Pcdh15 | 0.675 (inactive) |
| GCAAUGAGUGCUAGUUUUUTT against Cdc42 | 2.6 (active) |
| GGACCUUCCAGCAAGAUUUTT against Rnf13 | 0.28 (inactive) |
| CCGUGUGGUCUGAUAAAAGTT against Fbxl8 | -0.714 (inactive) |
| GGUGCUGCUAUUCCUGCACTT against Gpam | -2.03 (active) |
| GCCUAUUCGAAUUUGGGAATT against Ogt | -0.0977 (inactive) |
| CCAUUCUUGCCUUUGUGCUTT against Cep55 | -1.63 (inactive) |
| GAGAACUCUCUAAACAAGUTT against Cks2 | 0.714 (inactive) |
| GGAAUGGAUCCUGAUGAUATT against Spcs2 | -0.877 (inactive) |
| CCUUAUGCAUGACUUGAGUTT against Exoc4 | -0.2 (inactive) |
| GGCCAUGGUGGCGUGUUAUTT against Egln2 | -0.524 (inactive) |
| GGGAAUGGAAGAAUAUUCUTT against Dppa2 | 1.61 (inactive) |
| GGCCGCCAUUUUGGCAAGATT against Fbxo27 | 3.41 (active) |
| GGACAAAUCAGUUCUGCGUTT against Car13 | 0.105 (inactive) |
| GGCACAAGCAGGAGAUAAATT against Serpinb2 | 2.05 (active) |
| GCAUGCGACUCUGUUCUCGTT against Gtf2a2 | -0.228 (inactive) |
| GCGAGGAGAGUGUGUUUUCTT against Bop1 | 2.08 (active) |
| CCUACAAGAACGAAGAUUUTT against Pla2g4d | -1.67 (inactive) |
| GGAGUGUGUAAAGACAUAATT against Rnase2a | -0.685 (inactive) |
| GGAAGAGGUUCAGAACAGATT against Spaca1 | 1.19 (inactive) |
| GGAGAAGAUGUCAUCCAGATT against Zfp467 | -0.37 (inactive) |

| Sequence | z-score |
| --- | --- |
| GGGACCAGAACAAAGUGGUTT against Olfr487 | 0.474 (inactive) |
| GAUUCUCAUCUCAAUAAGCTT against Serpinb9g | 0.439 (inactive) |
| CGACCAGAUGAACUGGUGUTT against Smg9 | 0.929 (inactive) |
| GCAAGAAGUUCCUAUCAUCTT against Polr2b | -1.67 (inactive) |
| GGUGGAAGACAAGAGGAUATT against Sytl5 | -0.474 (inactive) |
| UAUCACAGACAUGAAAGAATT against Lst1 | 0.105 (inactive) |
| GGUGAAGAUUGACAAGAAATT against Spout1 | 0.254 (inactive) |
| GGGCUGCUCACAAUUUAUATT against Tmem135 | 1.17 (inactive) |
| GGAGUUACGUAGAACUACCTT against Adam25 | 0.543 (inactive) |
| GGUCAAGAGGGAAAACUUUTT against Ctps | 0.0558 (inactive) |
| GCAAAACCUAACUAUGUUUTT against Mterf3 | -0.879 (inactive) |
| GGGCGGUUCAAAAGGUCAGTT against Cacnb1 | 2.27 (active) |
| GCAUCAGAUUAUCUCACUGTT against Mtrf1l | 0.261 (inactive) |
| GGUUUUCCCACAUGUCAGATT against Zmat5 | 0.805 (inactive) |
| GGAAUUAAGUCAUCAGGAATT against Slc6a5 | -0.763 (inactive) |
| GGAUGUCAUCAAUGCUAUGTT against Olfr1022 | -0.643 (inactive) |
| CCUCUUAAAACAAUACCAATT against Olr1 | 1.37 (inactive) |
| GGGAGGAACAUCACCUCAGTT against Vmn2r123 | 0.327 (inactive) |
| GGAAGUAAUCAAUUUGGUGTT against Epm2aip1 | 1.36 (inactive) |
| GCCUCUACUUUACCAAGUUTT against Olfr883 | 0.523 (inactive) |
| GGACUUCAAGGACUUCUACTT against Crtap | 0.112 (inactive) |
| GGGAUGUCUUCCUAUACAGTT against Cope | -2.78 (active) |

| Sequence | z-score |
| --- | --- |
| GCGGCCUGUGAGAGUUUAUTT against Pcyt1a | 3.4 (active) |
| GCACAUUGGGAUAGCUGCATT against Trim65 | 1.48 (inactive) |
| GGAGAGGGUCUUAGUCAGATT against Wasf1 | 0.802 (inactive) |
| CGCAGGUAAUUUGUUUGUGTT against Mtnr1b | 1.16 (inactive) |
| GGAAAGGAACUAGCAACGATT against Art3 | -0.642 (inactive) |
| GGGACUGAGGACUACAUUCTT against Eif1b | -1.17 (inactive) |
| GCUUGAUCGCUUUCAACUCTT against Coro7 | 0.734 (inactive) |
| GAGUGUUUCAGAUUCUUCATT against Klra8 | 0.329 (inactive) |
| GGUUCGAGUUUCAUACUAUTT against Padi4 | 2.56 (active) |
| GGAACUGGAUCCUAGGAUATT against Sh3bp5l | -1.35 (inactive) |
| GCAUGUAGACUACAACGUGTT against Myoz1 | -1.27 (inactive) |
| GCGAAAGCAGCUGUCGGAATT against Nkx3-1 | 0.324 (inactive) |
| GGAACUGGAAAUCUCAGAGTT against Pcdh12 | 0.447 (inactive) |
| GGCCUUCACCAAAAGCAUCTT against Ncf2 | -0.661 (inactive) |
| GGUUUCUGUCCAGAUAAAATT against Ykt6 | -0.535 (inactive) |
| GGACAAAGUAUUUGUGACCTT against Cd3d | 0.00913 (inactive) |
| GGUUAUAUGCAGAGGAACUTT against Arid1a | -0.436 (inactive) |
| GCAAUAUUUCAGCACACUGTT against Txndc16 | -1.08 (inactive) |
| GCAGUGUAAUGUGGCCUACTT against Rorc | 0.682 (inactive) |
| GGAAGUUACUGUUGAGUAGTT against Olfr114 | 0.209 (inactive) |
